Compound activity (PubChem)
Sampled rows, rich in hits. Any-hit rate of the full collection: about 2%.
FUS yeast rescue: qHTS for Suppressors of FUS Proteinopathy: Primary screen using FUS-linked yeast assay | S. cerevisiae FUS-expressing, growth rescue, OD600, 24 h | Potency, µM (titrated, usually from 76.6 µM), usual class: activators | hit rate 0.24% among 390,000 | AID 1347120, 2019; note: nearly all actives have a fitted effect of over 55% in size
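S. cerevisiae expressing FUS from galactose induction served as the toxicity model. Growth after 24hr at 30C, read as absorbance at 600 nm, indicates suppression of toxicity; compounds dosed at several concentrations.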
Abeta yeast res: qHTS for compounds that reverse cellular toxicity of Amyloid beta (A-beta) peptide in yeast: Primary Screen. yeast expressing A-beta42, growth rescue, OD600, 48 h; response scale: 0% DMSO, 100% iron-clioquinol control. Potency, µM (series often up to 46.1 µM), actives largely listed as activators. hit rate 0.063% among 410,000. AID 1347071, 2019; note: nearly all actives have a fitted effect of over 55% in size
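Yeast A-beta toxicity model in growth medium with pinned compounds, 48 h at 30 C; growth read as absorbance at 600 nm. Normalized to FeCl3/clioquinol equimolar mix (positive) and DMSO (negative).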
TDP43 rescue: qHTS of TDP-43 Inhibitors | hit rate 1.8% among 410,000 | Potency, µM (top dose mostly 46.1 µM), usual class: activators | TDP-43 expressing yeast growth rescue, BacTiter-Glo, 24 h; note: nearly all actives have a fitted effect of over 50% in size
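Luminescence from BacTiter-Glo reports growth of TDP-43-expressing yeast after 24 hr at 30 deg C with compound. Cells were raffinose-pregrown to mid-log, then seeded in galactose medium at OD600=0.02.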
mIDH1 inhibitor: qHTS for Inhibitors of mutant isocitrate dehydrogenase 1 (IDH1): qHTS | IDH1-R132H enzyme, NADPH consumption, diaphorase/resazurin fluorescence | Potency, µM (top dose mostly 76.6 µM), usual class: inhibitors | hit rate 0.093% among 390,000; note: nearly all actives have a fitted effect of over 65% in size
Target sequence (O75874 whole entry R132H, stated change not applied): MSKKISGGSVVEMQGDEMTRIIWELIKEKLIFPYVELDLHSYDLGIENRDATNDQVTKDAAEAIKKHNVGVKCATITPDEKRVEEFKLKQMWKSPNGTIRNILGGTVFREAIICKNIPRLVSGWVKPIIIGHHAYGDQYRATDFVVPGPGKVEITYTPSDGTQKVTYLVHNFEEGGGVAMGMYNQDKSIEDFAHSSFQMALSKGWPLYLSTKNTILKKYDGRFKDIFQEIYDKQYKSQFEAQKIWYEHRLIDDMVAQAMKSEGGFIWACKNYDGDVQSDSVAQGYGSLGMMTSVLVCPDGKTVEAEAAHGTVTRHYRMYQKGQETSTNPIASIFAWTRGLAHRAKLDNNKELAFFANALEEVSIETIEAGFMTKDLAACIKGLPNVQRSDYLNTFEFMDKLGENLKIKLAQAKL
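IDH1-R132H (0.5 ug/mL) preincubated 30 min with compound, then NADPH (0.016 mM) and alpha-KG (2 mM) added; 80 min at RT, pH 7.5. Remaining NADPH coupled via diaphorase/resazurin to fluorescence (540/590 nm); concentration-response curves normalized to no-enzyme control.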
LDHA inh: qHTS assay for inhibitors of human lactate dehydrogenase; L-lactate dehydrogenase A chain (Homo sapiens), P00338; purified LDHA, NADH/diaphorase-resazurin fluorescence; stronger effect = lower value; activity change, % (values are at about 110 or 230 µM); hit rate 0.15% among 480,000; AID 1347041, 2019; in the data active = activity change below about -30%; inconclusive = mostly about -25% to -30%
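Resorufin fluorescence (ex540/em590), read at 0 and 20 min after diaphorase/resazurin addition, reports the NADH left after a 5 min room-temperature reaction of 2 nM human LDH5 with 0.06 mM NADH and 0.2 mM pyruvate.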
aSyn rescue: qHTS of alpha-syn Inhibitors; Yeast expressing alpha-synuclein, growth rescue, BacTiter-Glo, 24 h; Potency, µM (series often up to 46.1 µM), hits mostly activators; hit rate 0.14% among 370,000; AID 652106, 2013; note: nearly all actives have a fitted effect of over 65% in size
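Screening used galactose-induced yeast with toxic alpha-synuclein levels, exposed to compound for 24 hr at 30 deg C. Cell growth, read with BacTiter-Glo luminescence, gave the measured signal.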
IDH1 autofl: qHTS for Inhibitors of mutant isocitrate dehydrogenase 1 (IDH1): Cherrypicks Autofluorescence Interference; shares compounds with mIDH1 inhibitor; Resorufin detection reagent fluorescence interference, cell-free; inhibition of signal, % at 51.2 µM; 750 tested, under 10 active
IDH1 WT: qHTS for Inhibitors of mutant isocitrate dehydrogenase 1 (IDH1): Cherrypicks in WT IDH1 | shares compounds with mIDH1 inhibitor | WT IDH1 enzyme, NADPH diaphorase/resazurin fluorescence | Potency, µM (highest dose often 115 µM), most hits filed as inhibitors | hit rate 9% among 750; note: nearly all actives have a fitted effect of over 55% in size
Target sequence (O75874 whole entry, looked up): as the sequence (O75874 whole entry R132H, stated change not applied) above, with H132R counted along it
IDH1 R132H conf: qHTS for Inhibitors of mutant isocitrate dehydrogenase 1 (IDH1): Confirmation of Cherrypicks | shares compounds with mIDH1 inhibitor | IDH1 R132H enzyme, NADPH diaphorase/resazurin fluorescence | Potency, µM (doses to about 76.6 µM), most hits filed as inhibitors | hit rate 83% among 750; note: nearly all actives have a fitted effect of over 50% in size
A number is an active result; . = inactive; ? = inconclusive; / = no result given; [ ] = remark or other dose. Unless noted, calls come from the whole dose curve; as a rule, active = well fitted curve in the direction sought with a large enough effect; inconclusive = small, poorly fitted or top-dose-only effect, or another doubt; inactive = no such curve, though single readings can be large; an effect the other way counts as inactive or inconclusive.

SMILES	FUS yeast rescue	Abeta yeast res	TDP43 rescue	mIDH1 inhibitor	LDHA inh	aSyn rescue	IDH1 autofl	IDH1 WT	IDH1 R132H conf
CCOC(=O)CSC1=C(C#N)C(c2ccccc2OCC)C(C#N)C(=O)N1 (stereo not given)	.	.	.	46µM	.	.	.	.	50µM
Cc1cc(N2CCN(S(=O)(=O)c3ccc(C(F)(F)F)cc3)CC2)nc(C(C)C)n1	/	/	/	/	.	/	/	/	/
COc1cc(C)c(S(=O)(=O)Nc2ccc(Nc3cc(N4CCCC4)nc(C)n3)cc2)cc1C	/	/	/	/	.	/	/	/	/
COC(=O)c1sc(S(=O)(=O)Nc2ccc(Br)cc2)c(C(=O)OC)c1C	.	.	?	.	.	.	/	/	/
O=c1c2ccccc2nc(/C=C/c2cccnc2)n1CCc1ccccc1	.	.	?	52µM	.	.	.	.	45µM
O=C1NC[C@@H](Cc2cccc3ccccc23)N(CCCCC2CCCCC2)C1=O	.	.	.	?	.	.	.	.	40µM
Nc1c(S(=O)(=O)O)cc(NC(=O)c2ccccc2)c2c1C(=O)c1ccccc1C2=O	.	.	.	?	.	.	.	28.2µM	14.1µM
CCOc1ccccc1-c1cc(C(=O)O)c2ccccc2n1	/	/	/	/	.	/	/	/	/
CCCOC(=O)CSC1=C(C#N)C(c2ccccc2OC)C(C#N)C(=O)N1 (stereo not given)	.	.	.	?	.	.	.	.	45µM
COCCN1C(=O)c2[nH]nc(-c3cc(C)ccc3O)c2C1c1ccc(C(C)C)cc1 (stereo not given)	.	?	.	?	.	/	.	.	32µM
CCOCCCN1C(=O)c2[nH]nc(-c3ccccc3O)c2C1c1ccc(CC)cc1 (stereo not given)	?	.	.	?	.	/	.	.	?
O=C(NC1CCCCC1)C(c1ccccc1F)N(Cc1ccco1)C(=O)Cn1nnc2ccccc21 (stereo not given)	.	.	.	?	.	.	.	.	11µM
CS(=O)(=O)c1ccc(C(=O)CSc2ccc(F)cc2)cc1	/	/	/	/	.	/	/	/	/
CCn1c2ccccc2c2c3ncc4cccn4c3ccc21	?	.	.	?	.	.	.	45µM	14µM
Cc1ccccc1NCC(=O)c1ccc(Br)cc1	.	.	.	?	.	.	.	.	45µM
CC(C)c1ccc(NC(=O)NCC(O)c2ccc(F)c(F)c2)cc1 (stereo not given)	/	/	/	/	.	/	/	/	/
COc1cc(OC)c(NC(=O)c2cnn(-c3ccccc3)c2-n2cccc2)cc1Cl	.	.	.[9.22 µM]	39.8µM	.	/	.	.	7.08µM
COc1cc(C2c3c(-c4cc(C)ccc4O)n[nH]c3C(=O)N2CCCO)ccc1OCCC(C)C (stereo not given)	.	.	.	40µM	.	/	.	.	25µM
CCN(CC)C(=O)c1ccc(-n2nc(C)c(-c3ccc(C)cc3)c2NC(C)=O)cc1	/	/	/	/	.	/	/	/	/
CCOc1ccc(C2=C(C(C)=O)Sc3nnc(C)n3N2C(C)=O)cc1	.	.	.	?	.	.	/	/	/
CCC(C)NC(=O)c1cc(SC)ccc1C (stereo not given)	/	/	/	/	.	/	/	/	/
COc1ccc(C2Nc3c(C)cc(C)cc3-c3cc(C)nn32)cc1O (stereo not given)	/	/	/	/	.	/	/	/	/
C[C@H](CO)N1C[C@H](C)[C@@H](CN(C)C(=O)Nc2ccc3c(c2)OCO3)Oc2ccc(NC(=O)Cc3ccccc3)cc2C1=O	.	.	.	.	.	.	/	/	/
Cc1c(C#N)c(N)nc2c3c(sc12)NC(=O)CC3c1ccc(Cl)cc1 (stereo not given)	/	.	.	29µM	.	.	.	.	16µM
CCC(C(=O)N1CCN(c2ccc(OC)cc2)CC1)n1nc(C)n2c(cc3occc32)c1=O (stereo not given)	?	.	.	.	.	/	/	/	/
SMILES	FUS yeast rescue	Abeta yeast res	TDP43 rescue	mIDH1 inhibitor	LDHA inh	aSyn rescue	IDH1 autofl	IDH1 WT	IDH1 R132H conf
Cc1ccc2c(c1)Oc1ccc(NC(=O)CCl)cc1C(=O)N2	.	.	.	13µM	.	.	.	71µM	6.3µM
CCc1nc(Nc2cc(OC)ccc2OC)c2oc3ccccc3c2n1	.	.	.	.	.	.	/	/	/
O=C(C=P(c1ccccc1)(c1ccccc1)c1ccccc1)c1ccccc1-c1ccccc1C(=O)C=P(c1ccccc1)(c1ccccc1)c1ccccc1	/	.	.	23µM	.	.	.	?	3.2µM
CCC(=O)c1cc(Cl)ccc1OCC(=O)Nc1ccccc1N1CCCC1=O	/	/	/	/	.	/	/	/	/
C=CCSC1=C(C#N)C(c2ccccc2OCC)C(C#N)C(=O)N1 (stereo not given)	.	.	.	?	.	.	.	.	45µM
CCc1ccc(C2c3c(-c4ccccc4O)n[nH]c3C(=O)N2Cc2ccncc2)cc1 (stereo not given)	.	.	.	35µM	.	/	.	.	28µM
O=c1c2ccccc2sn1-c1ccccc1	.	.	.	.	?	.	/	/	/
CN(C(=O)CCc1ncc(-c2ccccc2)o1)C1CCS(=O)(=O)C1 (stereo not given)	/	/	/	/	.	/	/	/	/
CCN1CC=C2C(C#N)=C(N)C(C#N)(C#N)C(c3cc(Cl)ccc3Cl)C2C1 (stereo not given)	.	.	.	?	.	.	.	.	.
O=C(NCc1ccco1)C(c1ccccc1)N(CC1CCCO1)C(=O)Cn1nnc2ccccc21 (stereo not given)	/	.	.	.	.	.	/	/	/
CCCC(NC(=O)CCc1c(C)c2cc3c4c(oc3c(C)c2oc1=O)CCCC4)C(=O)O (stereo not given)	.	.	.	41µM	.	.	.	.	28µM
Cc1cccc(C(=O)NCCS(=O)(=O)Cc2ccccc2)c1	/	/	/	/	.	/	/	/	/
